# According to the supplement of paper PMC8728848:
# The full list was thinned out, with the strongest signals kept by preference.
# Assays:
# Test in all cases: glycan array binding signal (z-score within array); higher = stronger binding
# Conditions in all cases: glycan notation: IUPAC condensed, linker removed; mutation: E41A
# [1] = biological target: Fuc(a1-2)Gal(b1-3)GalNAc(a1-3)[Fuc(a1-2)]Gal(b1-4)GlcNAc
# Method in brief: (§1)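 Negative Z-scores can be read as non-binding. The Z-score is calculated within each array and then averaged across arrays of one protein sequence at different concentrations or buffers and across linkers. Arrays, 3228 in all, were curated from the Consortium for Functional Glycomics database and kept only where the protein sequence was available.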
# [2] = biological target: Fuc(a1-2)Gal(b1-4)GlcNAc(b1-2)Man
# Method in brief: as §1
# [3] = biological target: Fuc(a1-2)Gal(b1-4)GlcNAc(b1-3)GalNAc
# Method in brief: as §1
# [4] = biological target: Fuc(a1-2)[Gal(a1-3)]Gal(b1-4)[Fuc(a1-3)]Glc
# Method in brief: as §1
# [5] = biological target: Fuc(a1-2)[GalNAc(a1-3)]Gal(b1-3)GlcNAc
# Method in brief: as §1
# [6] = biological target: Fuc(a1-2)[GalNAc(a1-3)]Gal(b1-4)GlcNAc(b1-2)Man(a1-3)[Fuc(a1-2)[GalNAc(a1-3)]Gal(b1-4)GlcNAc(b1-2)Man(a1-6)]Man(b1-4)GlcNAc(b1-4)[Fuc(a1-6)]GlcNAc
# Method in brief: as §1
# [7] = biological target: Fuc(a1-2)[GalNAc(a1-3)]Gal(b1-4)GlcNAc(b1-3)Gal(b1-4)GlcNAc(b1-3)Gal(b1-4)GlcNAc
# Method in brief: as §1
# [8] = biological target: Fuc(a1-2)[GalNAc(a1-4)]Gal(b1-4)GlcNAc
# Method in brief: as §1
# [9] = biological target: Fuc(a1-3)[Gal(b1-4)]GlcNAc
# Method in brief: as §1
# [10] = biological target: Fuc(a1-3)[Gal3S(b1-4)]Glc
# Method in brief: as §1
# [11] = biological target: Gal(a1-2)Gal
# Method in brief: as §1
# [12] = biological target: Gal(a1-3)Gal(b1-3)GlcNAc
# Method in brief: as §1
# [13] = biological target: Gal(a1-3)Gal(b1-3)[Fuc(a1-4)]GlcNAc(b1-2)Man(a1-3)[Gal(a1-3)Gal(b1-3)[Fuc(a1-4)]GlcNAc(b1-2)Man(a1-6)]Man(b1-4)GlcNAc(b1-4)GlcNAc
# Method in brief: as §1
# [14] = biological target: Gal(a1-3)Gal(b1-4)[Fuc(a1-3)]GlcNAc
# Method in brief: as §1
# [15] = biological target: Gal(a1-4)Gal(b1-4)GlcNAc(b1-2)Man(a1-3)[Gal(a1-4)Gal(b1-4)GlcNAc(b1-2)Man(a1-6)]Man(b1-4)GlcNAc(b1-4)GlcNAc
# Method in brief: as §1
# [16] = biological target: Gal(b1-3)GalNAc(b1-3)Gal(a1-4)Gal(b1-4)Glc
# Method in brief: as §1
# [17] = biological target: Gal(b1-3)GalNAc(b1-4)Gal(b1-4)Glc
# Method in brief: as §1
# [18] = biological target: Gal(b1-3)GlcNAc(b1-2)Man(a1-3)[Gal(b1-3)GlcNAc(b1-2)Man(a1-6)]Man(b1-4)GlcNAc(b1-4)GlcNAc
# Method in brief: as §1
# [19] = biological target: Gal(b1-3)GlcNAc(b1-6)Gal(b1-4)GlcNAc
# Method in brief: as §1
# [20] = biological target: Gal(b1-4)GlcNAc(b1-2)Man(a1-3)[Gal(b1-4)GlcNAc(b1-2)Man(a1-6)]Man(b1-4)GlcNAc(b1-4)GlcNAc
# Method in brief: as §1
# [21] = biological target: Gal(b1-4)GlcNAc(b1-2)Man(a1-3)[GlcNAc(b1-4)][Gal(b1-4)GlcNAc(b1-2)Man(a1-6)]Man(b1-4)GlcNAc(b1-4)GlcNAc
# Method in brief: as §1
# [22] = biological target: Gal(b1-4)GlcNAc(b1-3)Gal(b1-4)GlcNAc(b1-2)[Gal(b1-4)GlcNAc(b1-3)Gal(b1-4)GlcNAc(b1-6)]Man(a1-6)[Gal(b1-4)GlcNAc(b1-3)Gal(b1-4)GlcNAc(b1-2)Man(a1-3)]Man(b1-4)GlcNAc(b1-4)GlcNAc
# Method in brief: as §1
# [23] = biological target: GalNAc(a1-3)Gal
# Method in brief: as §1
# [24] = biological target: GalNAc(a1-3)GalNAc
# Method in brief: as §1
# [25] = biological target: GlcNAc(a1-4)Gal(b1-4)GlcNAc
# Method in brief: as §1
# [26] = biological target: GlcNAc(b1-2)[GlcNAc(b1-4)]Man(a1-3)[GlcNAc(b1-4)][GlcNAc(b1-2)Man(a1-6)]Man(b1-4)GlcNAc(b1-4)GlcNAc
# Method in brief: as §1
# [27] = biological target: GlcNAc(b1-3)Gal(b1-4)GlcNAc(b1-2)[GlcNAc(b1-3)Gal(b1-4)GlcNAc(b1-6)]Man(a1-6)[GlcNAc(b1-3)Gal(b1-4)GlcNAc(b1-2)Man(a1-3)]Man(b1-4)GlcNAc(b1-4)GlcNAc
# Method in brief: as §1
# [28] = biological target: GlcNAc(b1-3)Gal(b1-4)GlcNAc(b1-3)Gal(b1-4)GlcNAc(b1-3)Gal(b1-4)GlcNAc(b1-3)Gal(b1-4)GlcNAc(b1-2)Man(a1-3)[GlcNAc(b1-3)Gal(b1-4)GlcNAc(b1-3)Gal(b1-4)GlcNAc(b1-3)Gal(b1-4)GlcNAc(b1-3)Gal(b1-4)GlcNAc(b1-2)Man(a1-6)]Man(b1-4)GlcNAc(b1-4)GlcNAc
# Method in brief: as §1
# [29] = biological target: GlcNAc(b1-3)Gal(b1-4)GlcNAc(b1-3)Gal(b1-4)GlcNAc(b1-3)GalNAc
# Method in brief: as §1
# [30] = biological target: Kdn(a2-3)Gal(b1-4)Glc
# Method in brief: as §1
# [31] = biological target: Man(a1-2)Man(a1-2)Man(a1-3)Man
# Method in brief: as §1
# [32] = biological target: Man(a1-2)Man(a1-2)Man(a1-6)[Man(a1-3)]Man
# Method in brief: as §1
# [33] = biological target: Man(a1-2)Man(a1-3)Man
# Method in brief: as §1
# [34] = biological target: Man(a1-2)Man(a1-3)[Man(a1-2)Man(a1-6)]Man
# Method in brief: as §1
# [35] = biological target: Man(a1-2)Man(a1-3)[Man(a1-2)Man(a1-6)]Man(a1-6)[Man(a1-2)Man(a1-2)Man(a1-3)]Man
# Method in brief: as §1
# [36] = biological target: Man(a1-2)Man(a1-3)[Man(a1-6)]Man(a1-6)[Man(a1-2)Man(a1-3)]Man(b1-4)GlcNAc(b1-4)GlcNAc
# Method in brief: as §1
# [37] = biological target: Man(a1-2)Man(a1-6)[Man(a1-3)]Man(a1-6)[Man(a1-2)Man(a1-2)Man(a1-3)]Man
# Method in brief: as §1
# [38] = biological target: Man(a1-2)Man(a1-6)[Man(a1-3)]Man(a1-6)[Man(a1-2)Man(a1-2)Man(a1-3)]Man(b1-4)GlcNAc(b1-4)GlcNAc
# Method in brief: as §1
# [39] = biological target: Man(a1-3)[Man(a1-6)]Man(a1-6)[Man(a1-2)Man(a1-3)]Man(b1-4)GlcNAc(b1-4)GlcNAc
# Method in brief: as §1
# [40] = biological target: Neu5Ac(a2-3)Gal(b1-3)GlcNAc(b1-2)Man(a1-3)[GlcNAc(b1-4)][Neu5Ac(a2-3)Gal(b1-3)GlcNAc(b1-2)Man(a1-6)]Man(b1-4)GlcNAc(b1-4)GlcNAc
# Method in brief: as §1
# [41] = biological target: Neu5Ac(a2-3)Gal(b1-4)GlcNAc(b1-2)Man
# Method in brief: as §1
# [42] = biological target: Neu5Ac(a2-3)Gal(b1-4)GlcNAc(b1-2)Man(a1-3)[GlcNAc(b1-4)][Neu5Ac(a2-3)Gal(b1-4)GlcNAc(b1-2)Man(a1-6)]Man(b1-4)GlcNAc(b1-4)GlcNAc
# Method in brief: as §1
# [43] = biological target: Neu5Ac(a2-3)Gal(b1-4)GlcNAc(b1-2)[Neu5Ac(a2-3)Gal(b1-4)GlcNAc(b1-4)]Man(a1-3)[GlcNAc(b1-4)][Neu5Ac(a2-3)Gal(b1-4)GlcNAc(b1-2)[Neu5Ac(a2-3)Gal(b1-4)GlcNAc(b1-6)]Man(a1-6)]Man(b1-4)GlcNAc(b1-4)GlcNAc
# Method in brief: as §1
# [44] = biological target: Neu5Ac(a2-3)Gal(b1-4)GlcNAc(b1-3)Gal(b1-4)GlcNAc(b1-3)[Neu5Ac(a2-3)Gal(b1-4)GlcNAc(b1-3)Gal(b1-4)GlcNAc(b1-6)]GalNAc
# Method in brief: as §1
# [45] = biological target: Neu5Ac(a2-3)Gal6S(b1-4)[Fuc(a1-3)]GlcNAc
# Method in brief: as §1
# [46] = biological target: Neu5Ac(a2-6)Gal(b1-4)GlcNAc(b1-2)Man(a1-3)[GlcNAc(b1-4)][Neu5Ac(a2-6)Gal(b1-4)GlcNAc(b1-2)Man(a1-6)]Man(b1-4)GlcNAc(b1-4)GlcNAc
# Method in brief: as §1
# [47] = biological target: Neu5Ac(a2-6)Gal(b1-4)GlcNAc(b1-2)Man(a1-3)[Neu5Ac(a2-3)Gal(b1-4)GlcNAc(b1-2)Man(a1-6)]Man(b1-4)GlcNAc(b1-4)GlcNAc
# Method in brief: as §1
# [48] = biological target: Neu5Ac(a2-6)Gal(b1-4)GlcNAc(b1-3)Gal(b1-4)GlcNAc(b1-3)Gal(b1-4)GlcNAc(b1-2)Man(a1-3)[Neu5Ac(a2-6)Gal(b1-4)GlcNAc(b1-3)Gal(b1-4)GlcNAc(b1-3)Gal(b1-4)GlcNAc(b1-2)Man(a1-6)]GalNAc
# Method in brief: as §1
# [49] = biological target: Neu5Ac(a2-6)Gal(b1-4)GlcNAc(b1-3)Gal(b1-4)GlcNAc(b1-6)[Gal(b1-3)]GalNAc
# Method in brief: as §1
# [50] = biological target: Neu5Ac(a2-8)Neu5Ac(a2-8)Neu5Ac(a2-3)Gal(b1-4)Glc
# Method in brief: as §1
# [51] = biological target: Neu5Gc(a2-6)GalNAc
# Method in brief: as §1
binder,measurement,setting,value
CVN-E41G (protein) MHHHHHHENLYFQSGNFSQACYNSAIQGSVLTSTCIRTNGGYNTSSIDLNSVIANVDGSLKWQGSNFIETCRNTQLAGSSELAAECKTRAQQFVSTKINLDDHIAAIDGTLKYE,glycan array binding signal (z-score),[1],-0.16
same,glycan array binding signal (z-score),[2],-0.09
same,glycan array binding signal (z-score),[3],-0.19
same,glycan array binding signal (z-score),[4],-0.145
same,glycan array binding signal (z-score),[5],-0.168
same,glycan array binding signal (z-score),[6],1.61
same,glycan array binding signal (z-score),[7],-0.123
same,glycan array binding signal (z-score),[8],-0.221
same,glycan array binding signal (z-score),[9],-0.194
same,glycan array binding signal (z-score),[10],-0.171
same,glycan array binding signal (z-score),[11],-0.221
same,glycan array binding signal (z-score),[12],-0.192
same,glycan array binding signal (z-score),[13],1.41
same,glycan array binding signal (z-score),[14],-0.243
same,glycan array binding signal (z-score),[15],0.1
same,glycan array binding signal (z-score),[16],-0.198
same,glycan array binding signal (z-score),[17],-0.211
same,glycan array binding signal (z-score),[18],0.128
same,glycan array binding signal (z-score),[19],-0.121
same,glycan array binding signal (z-score),[20],-0.227
same,glycan array binding signal (z-score),[21],-0.238
same,glycan array binding signal (z-score),[22],0.189
same,glycan array binding signal (z-score),[23],-0.219
same,glycan array binding signal (z-score),[24],-0.252
same,glycan array binding signal (z-score),[25],-0.214
same,glycan array binding signal (z-score),[26],-0.211
same,glycan array binding signal (z-score),[27],-0.064
same,glycan array binding signal (z-score),[28],-0.204
same,glycan array binding signal (z-score),[29],-0.168
same,glycan array binding signal (z-score),[30],-0.177
same,glycan array binding signal (z-score),[31],8.7
same,glycan array binding signal (z-score),[32],8.39
same,glycan array binding signal (z-score),[33],7.22
same,glycan array binding signal (z-score),[34],8.35
same,glycan array binding signal (z-score),[35],10.5
same,glycan array binding signal (z-score),[36],5.81
same,glycan array binding signal (z-score),[37],9.42
same,glycan array binding signal (z-score),[38],6.36
same,glycan array binding signal (z-score),[39],3.98
same,glycan array binding signal (z-score),[40],0.053
same,glycan array binding signal (z-score),[41],0.044
same,glycan array binding signal (z-score),[42],-0.212
same,glycan array binding signal (z-score),[43],-0.177
same,glycan array binding signal (z-score),[44],-0.218
same,glycan array binding signal (z-score),[45],-0.235
same,glycan array binding signal (z-score),[46],-0.208
same,glycan array binding signal (z-score),[47],-0.216
same,glycan array binding signal (z-score),[48],-0.108
same,glycan array binding signal (z-score),[49],-0.172
same,glycan array binding signal (z-score),[50],-0.226
same,glycan array binding signal (z-score),[51],-0.18
